Screening results: PubChem, National Center for Advancing Translational Sciences (NCATS)
MCF10A rerep = DNA re-replication induction in MCF 10a cells; Potency, µM (highest dose often 46.1 µM), for the others: at the top dose activity, positive = re-replication, actives largely listed as activators; MCF 10A DNA re-replication, Hoechst nuclear intensity, 48 h; hit rate 2.9% among 350,000; further: % of control where 0% means no effect; nearly all actives have a fitted effect of over 50% in size
RORg inh = ROR gamma (mouse) transcription inhibition | P51450 | Drosophila S2 Gal4-RORgamma UAS-luciferase reporter, 20 h | Potency, µM (top dose mostly 53.6 µM), for inactives: top-dose activity change, negative = inhibition, hits mostly inhibitors | hit rate 5.4% among 310,000 | AID 2551; further: on the % scale 0 is the no-effect control and ±100 the full control effect; nearly all actives have a fitted effect of over 60% in size
Target sequence (P51450 whole entry, looked up, the tested form may be a part): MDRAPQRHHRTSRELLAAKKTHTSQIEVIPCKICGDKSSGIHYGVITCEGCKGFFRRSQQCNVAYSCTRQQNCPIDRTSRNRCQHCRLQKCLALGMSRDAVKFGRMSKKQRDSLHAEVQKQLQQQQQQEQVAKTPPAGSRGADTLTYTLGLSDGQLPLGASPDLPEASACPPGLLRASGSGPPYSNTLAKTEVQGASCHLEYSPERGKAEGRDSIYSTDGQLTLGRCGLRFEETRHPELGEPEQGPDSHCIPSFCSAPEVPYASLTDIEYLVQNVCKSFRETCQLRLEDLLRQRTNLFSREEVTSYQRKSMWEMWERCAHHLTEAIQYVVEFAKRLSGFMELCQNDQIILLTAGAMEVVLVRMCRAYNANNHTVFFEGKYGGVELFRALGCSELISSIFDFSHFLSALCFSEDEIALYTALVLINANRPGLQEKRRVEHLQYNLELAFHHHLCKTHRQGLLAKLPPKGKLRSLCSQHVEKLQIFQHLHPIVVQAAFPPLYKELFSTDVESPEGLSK
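Schneider cells (Drosophila), stable Gal4 DBD–ROR gamma + UAS-luc; 1 hr cmpd preincubation; Cu2+ induction 700 uM final; 20 hr ambient; luminescence.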
KB-3-1 cytotox = KB-3-1 parental cell cytotoxicity; KB-3-1 viability, CellTiter-Glo ATP luminescence, 72 h; hit rate 1.4% among 400,000; AID 1347075; Potency, µM (series often up to 46.1 µM), usual class: cytotoxic; further: on the % scale 0 is the no-effect control and ±100 the full control effect; nearly all actives have a fitted effect of over 60% in size
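Viability of parental KB-3-1 cells, measured by CellTiter-Glo luminescence, followed a 72 h incubation at 37 °C with pinned compounds in phenol-red-free DMEM containing 10% FBS.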
KB-V1 cytotox = kills drug-selected multidrug resistant KB-V1 cells; KB-V1 MDR cells viability, CellTiter-Glo, 72 h; Potency, µM (top dose mostly 46.1 µM), usual class: cytotoxic; hit rate 3.4% among 400,000; AID 1347076; further: on the % scale 0 is the no-effect control and ±100 the full control effect; nearly all actives have a fitted effect of over 60% in size
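Following 72 h at 37 degrees C with compound, KB-V1 cell viability was read by CellTiter-Glo luminescence, medium being phenol-red-free DMEM plus 10% FBS; concentration-response parameters came from normalized, curve-fitted qHTS data.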
Gal4-VP16 FLuc = inhibits Gal4-VP16 luciferase reporter, ROR gamma counter-screen; Potency, µM (top dose mostly 53.6 µM), without a hit: top-dose activity, negative = inhibition, hits mostly inhibitors; hit rate 3.5% among 310,000; Drosophila S2 Gal4-VP16 UAS-luciferase, luminescence, 20 h;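 further: Gal4-VP16 expression switched on by copper sulfate through the metallothionein promoter; on the % scale 0 is the no-effect control and ±100 the full control effect; nearly all actives have a fitted effect of over 50% in size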
SW480 rereplic = inducers of DNA re-replication in SW480 colon cancer cells. AID 624297. hit rate 1.8% among 340,000. SW480 DNA re-replication, Hoechst DNA content imaging, 48 h. Potency, µM (series often up to 46.1 µM), without a hit: at the highest dose re-replication activation, actives largely listed as activators; further: % of control where 0% means no effect; nearly all actives have a fitted effect of over 55% in size
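Image-based read-out: total Hoechst fluorescence of nuclei (405 nm excitation, 500-530 nm emission), with hits raising the fraction of high-intensity nuclei. SW480 colon cells incubated 48 hr with compounds at 37 C.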
* = called active by the depositor; i = inactive; ? = inconclusive; . = not tested or not shown; [ ] = remark or other dose. Compounds with a hit are over-represented: about 10% of the library has one in this group of screens. The call rests on the fitted dose curve; in most records, active means well fitted curve in the direction sought with a large enough effect; inconclusive means small, poorly fitted or top-dose-only effect, or another doubt; inactive means no such curve, though single readings can be large; an effect the other way counts as inactive or inconclusive. Potency means the concentration at half of the fitted maximal effect.

SMILES | MCF10A rerep | RORg inh | KB-3-1 cytotox | KB-V1 cytotox | Gal4-VP16 FLuc | SW480 rereplic
O=C(N/N=C/c1c(O)n(Cc2ccccc2)c(=O)[nH]c1=O)c1ccncc1 | 1% | -39% | i | i | -19% | -8%
COc1ccc(/C=C/C(=O)NC(=S)N2C[C@H]3C[C@H](C2)c2cccc(=O)n2C3)cc1 | ? | -21% | i | i | 8% | 5%
O=P(O)(O)Cc1ccccc1OP(=O)(c1ccccc1)c1ccccc1 | 20% | -22% | i | 23µM* | -2% | 1%
CCOP(=O)(OCC)c1nc(-c2cccc3ccccc23)oc1NCCc1ccc(OC)cc1 | 10µM* | 15%[10 µM] | ? | 5.2µM* | -10% | 21µM*
CN1c2ccccc2C(NCCCCCCC(=O)O)c2ccc(Cl)cc2S1(=O)=O (stereo not drawn) | 0% | 5% | . | . | -2% | 2%
COC(=O)C1=C(c2ccc(-c3ccccc3)c(F)c2)C[C@@H]2CC[C@H]1N2C(=O)N1CCCCC1 | ? | . | i | ? | . | -57%[9.22 µM]
CCn1ccnc1CN1CCCC(C(=O)c2cccc(C(F)(F)F)c2)C1 (stereo not drawn) | 29% | 2µM* | i | i | 10µM* | 2%
CCCNC(=O)c1c(N)n(Cc2ccc3c(c2)OCO3)c2nc3ccccc3nc12 | 0.65µM* | 11% | i | ? | -17% | 3.3µM*
COC(=O)C(O)(c1ccc(N(C)C)cc1)C(F)(F)F (stereo not drawn) | -1% | -8% | i | i | -6% | ?
CC(C)C[C@H]1C(=O)N2CCC[C@H]2[C@]2(O)O[C@](NC(=O)[C@@H]3C=C4c5cccc6[nH]c(Br)c(c56)C[C@H]4N(C)C3)(C(C)C)C(=O)N12 | . | ? | . | . | -26% | .
NC(N)=N/N=C/c1ccc(N2CCOCC2)cc1 | ? | -5% | ? | i | -14% | 6.5µM*
O=[N+]([O-])c1ccc(N2CCNCC2)c(Cl)c1 | 7.3µM* | -13% | i | ? | -1% | -4%
COc1ccc(NC(=O)c2cn(CCC#N)nc2-c2cccc([N+](=O)[O-])c2)cc1 | -1% | -12% | i | i | -1% | -7%
CCC(C)C(=O)OC1C[C@@]2(C)C(c3ccoc3)OC(=O)CC23OC2(C)OC34C(OC(=O)C(C)C)[C@]3(O)C(OC(=O)C5(C)OC5C)[C@]5(C)CC3(O)[C@](C)(C5CC(=O)OC)C14O2 (stereo partly drawn) | . | 29% | . | . | -20% | .
CC(=O)Nc1ccccc1C(=O)OCc1ccc(C(=O)c2ccccc2)cc1 | ? | 36% | ? | 6.5µM* | ? | 25%
O=C(Nc1ccc(Br)cc1C(=O)O)c1ccc2c(c1)C(=O)N(Cc1ccccc1)C2=O | ? | 10µM* | i | i | ? | 0%
COc1cc(/C=C/c2nc3ccccc3c(=O)n2-c2ccc(O)cc2)ccc1O | 21µM* | -31% | ? | ? | -2% | ?
COc1cccc(NC(=O)c2cccn(Cc3ccccc3C)c2=O)c1 | . | . | ? | i | . | .
O=C(CN1CCCC1)c1ccccc1 | . | . | i | i | . | .
O=C1C=CC(=O)C(Cl)=C1 | . | 11µM* | . | . | ? | .
CC(C)c1oc(=O)cc2c1[C@@H](O)[C@H]1OC(=O)[C@@]3(C)CC[C@@H](O)[C@@]2(C)C13 (stereo partly drawn) | 12% | 20µM* | 7.3µM* | i | 5µM* | ?
Cc1nccn1-c1c([N+](=O)[O-])c(=O)n(C)c2ccccc12 | 10µM* | -13% | i | i | -22% | -2%[9.22 µM]
CC(N)C(=O)NC1C2C(=C(O)CC(O)C2O)C(=O)OC1(C)C(Cl)Cl (stereo not drawn) | ? | . | 2.1µM* | 18µM* | . | ?
O=C(/C=C/c1ccc(Br)cc1)NC(=S)N1C[C@H]2C[C@H](C1)c1cccc(=O)n1C2 | -3% | 18µM* | i | ? | -9% | 8%
COc1ccc(C=O)cc1OC | . | 0% | . | . | 7% | .
SMILES | MCF10A rerep | RORg inh | KB-3-1 cytotox | KB-V1 cytotox | Gal4-VP16 FLuc | SW480 rereplic
COc1cccc(C(=O)C2CCCN(Cc3ccccn3)C2)c1 (stereo not drawn) | -2% | 3.5µM* | i | i | ? | 1%
C[C@H](N)Cc1cnc[nH]1 | . | -17% | . | . | -12% | .
CCNc1cc(N2CCN(C)CC2)ccc1[N+](=O)[O-] | -24% | 6% | i | i | 4%[10 µM] | -45%[1.84 µM]
C=Cn1ccnc1P(=S)(c1nccn1C=C)C1CCCCC1 | -4% | 10µM* | i | i | ? | 15%
CC(C)CCNC(=O)c1c(N)n(Cc2ccc3c(c2)OCO3)c2nc3ccccc3nc12 | ? | -2% | i | ? | -2% | 2.6µM*
O=[N+]([O-])c1ccc(N2CCCC2)c2ncccc12 | -3% | -2% | i | ? | -7%[10 µM] | -10%
C/C(=N\N1CCCCC1c1cccnc1)c1c(O)n(C2CCCCC2)c(=S)[nH]c1=O (stereo not drawn) | ? | 3.2µM* | ? | ? | 4µM* | ?
Cc1oc(-c2ccccc2)nc1CN1C(=O)CN=C(c2ccccc2)c2ccccc21 | 9% | -5% | i | ? | -7% | 4%
COc1ccc(S(=O)(=O)Nc2ccc3c(c2)CC(=O)N([C@@H](C)CO)C[C@H](C)[C@@H](CN(C)S(=O)(=O)c2ccc(F)cc2)O3)cc1 | -2% | . | i | i | . | ?
NNc1ccccc1 | 1% | 1% | . | . | 2% | 0%
O=C(Oc1ccccc1)N1CCC2(CCN(Cc3ccccc3)CC2)CC1 | . | -4% | . | . | -13% | .
